# Test results reported in the OligoGym collection.
# Assays:
# Test in all cases: pooled miR-30 sensor sort-seq; sequence = guide strand
# Conditions in all cases: shRNA
# MYCL1 = target: MYCL1
# MYCBPAP = target: MYCBPAP
# MYL4 = target: MYL4
# MYH14 = target: MYH14
# MYST4 = target: MYST4
# NCSTN = target: NCSTN
# NLRP3 = target: NLRP3
# NMRAL1 = target: NMRAL1
# NPBWR1 = target: NPBWR1
# NTRK3 = target: NTRK3
# NUP54 = target: NUP54
# ODF3L1 = target: ODF3L1
# OTP = target: OTP
# P2RY6 = target: P2RY6
# PARP11 = target: PARP11
# PCSK5 = target: PCSK5
# PGLYRP2 = target: PGLYRP2
# PHF15 = target: PHF15
# PHF19 = target: PHF19
# PHF23 = target: PHF23
# PHF20 = target: PHF20
# Also: reference of the scale not given here.
sequence,measurement,setting,value
ATCAATTTCTTCATTCTCCGAG,sensor-assay potency score (higher = more potent),MYCL1,0.219
TTGTGCTTCTTGCTGTTGGGAC,sensor-assay potency score (higher = more potent),MYCBPAP,-0.31
TGAACTCTTCAATCTGGTCGGC,sensor-assay potency score (higher = more potent),MYL4,0.0317
TGTCAGGATCTCGTATCGCTGC,sensor-assay potency score (higher = more potent),MYH14,-0.48
TCATCTGCCATCTCATCCCGGT,sensor-assay potency score (higher = more potent),MYH14,-0.0949
TTTATTAACAGGGAGGGCCTGT,sensor-assay potency score (higher = more potent),MYL4,-0.299
TCATTCTCCGAGTCGCTTGGGC,sensor-assay potency score (higher = more potent),MYCL1,-0.392
TTCTTTTCTGCAACTGCTGCTG,sensor-assay potency score (higher = more potent),MYCL1,-0.121
TTGAGGCGCAGAACCAGCCAGC,sensor-assay potency score (higher = more potent),MYH14,-0.999
TTGTAGTCGACCTTGCCCGCGT,sensor-assay potency score (higher = more potent),MYH14,-0.308
TTGTCATTCTTCACTGTCTTGG,sensor-assay potency score (higher = more potent),MYH14,-0.287
TTGCTTAGGATCACTACTTTGG,sensor-assay potency score (higher = more potent),MYCL1,-0.448
TTTTCTTTGACATTCTCTGAGG,sensor-assay potency score (higher = more potent),MYCBPAP,-0.601
TCTCCTTGTAGGACATTGCTAA,sensor-assay potency score (higher = more potent),MYCBPAP,-0.62
TCTGGTCTCTTGCTCTAGCTGC,sensor-assay potency score (higher = more potent),MYH14,-0.396
AAGTCTATCTTTACACTCTTGG,sensor-assay potency score (higher = more potent),MYL4,-0.446
TTTCTCTGTAGCCATCCTCTTC,sensor-assay potency score (higher = more potent),MYCL1,-0.97
TTTTGTCTTGGTCATGACCAGA,sensor-assay potency score (higher = more potent),MYCBPAP,-1.08
TTGAGTCTCGGCACAATCCTGA,sensor-assay potency score (higher = more potent),MYST4,0.672
TTACAGACAACAATCGTTGCTT,sensor-assay potency score (higher = more potent),MYST4,0.972
TATATCTTCCTCTCCACTGAGT,sensor-assay potency score (higher = more potent),NCSTN,-0.425
TTCCACTGTATTTCTCTGCAGT,sensor-assay potency score (higher = more potent),NCSTN,0.342
TAGATCCACATGGTCTGCCTTC,sensor-assay potency score (higher = more potent),NLRP3,-0.905
TTGAAGTCGATCATTAGCGTGG,sensor-assay potency score (higher = more potent),NLRP3,0.548
TTGGTCACGATGAAGGTGGCGT,sensor-assay potency score (higher = more potent),NMRAL1,-0.0574
TTGATGTTCTCCAGGCCGCTGT,sensor-assay potency score (higher = more potent),NMRAL1,-0.625
TAGAGGAAGGGGTTGAGGCAGC,sensor-assay potency score (higher = more potent),NPBWR1,0.0364
TTGATCTCAGTCTTGCTGCAGA,sensor-assay potency score (higher = more potent),NTRK3,0.132
TCTCTGTAGTGAACTTCCGGTA,sensor-assay potency score (higher = more potent),NTRK3,-0.729
TATATCTTCTAGATCGTCTTTA,sensor-assay potency score (higher = more potent),NUP54,0.519
TAGCAGGGAGCAGCTCGGCTGA,sensor-assay potency score (higher = more potent),ODF3L1,-1.48
TCTGCTACTAGAAATCTTGGTC,sensor-assay potency score (higher = more potent),ODF3L1,0.655
TTGGTAGCAATGCTTGTCCTCC,sensor-assay potency score (higher = more potent),OTP,-0.441
TTCTGTAGGAGCTCATGTGGTC,sensor-assay potency score (higher = more potent),P2RY6,-0.257
ATAGTTGTAGATGAGCAGGGGC,sensor-assay potency score (higher = more potent),P2RY6,0.421
TTTTTTTCTTGAGCTGAGCCTT,sensor-assay potency score (higher = more potent),PARP11,-0.839
TTTGACACATTCCTAAGTCTAA,sensor-assay potency score (higher = more potent),PCSK5,-0.793
TTGGCTCATGCACTGAAGCTGG,sensor-assay potency score (higher = more potent),PGLYRP2,-0.819
ATCTGCAGTGGTGACATCTGGA,sensor-assay potency score (higher = more potent),PGLYRP2,-0.549
TTGAACTTGACCTCATCGTTGT,sensor-assay potency score (higher = more potent),PHF15,0.744
TTTATAACTGTTCAGAGCGTTG,sensor-assay potency score (higher = more potent),PHF19,-1.51
TTTTATAGACAACTGTCCCATT,sensor-assay potency score (higher = more potent),PHF23,-0.805
TTTGTTACTTCCACAGTCGAAA,sensor-assay potency score (higher = more potent),PHF20,-0.866
TATGCCAAAACAAAACTGCAGA,sensor-assay potency score (higher = more potent),PHF23,-0.479
TTAATGGGACTTCACATCCTTT,sensor-assay potency score (higher = more potent),PHF20,-1.47
TTAACTTCCGCTTCTTGCTCTT,sensor-assay potency score (higher = more potent),PHF23,0.475
TTGAATTTCATCCAGCGTGAAG,sensor-assay potency score (higher = more potent),PHF19,-1.1
TTCCTTGTCTTCCTTCTCGTTC,sensor-assay potency score (higher = more potent),PHF20,-0.88
TTTTAAACAGTCCACAACTTTG,sensor-assay potency score (higher = more potent),PHF20,-1.74
TTGTCCACCTCGTCGGTCTTGG,sensor-assay potency score (higher = more potent),PHF15,-0.798
TAACATGTGATCAGATCCCATG,sensor-assay potency score (higher = more potent),PHF23,-0.921
TCTAACCCTCTCTAGGTCCTGC,sensor-assay potency score (higher = more potent),PHF15,0.0914
TGACAGTCTGAACTACTCCATC,sensor-assay potency score (higher = more potent),PHF20,-1.04
TTGTTCTTGACCTTCGCCAGGG,sensor-assay potency score (higher = more potent),PHF19,0.174
TTGAATTTACAACTGTCTCCAA,sensor-assay potency score (higher = more potent),PHF20,0.401
TTGTCTGCTAATATAGTCCGCA,sensor-assay potency score (higher = more potent),PHF15,0.0345
TTCTCTTGGATGACTTTGCTTT,sensor-assay potency score (higher = more potent),PHF23,-0.308
TAATATAGTCCGCATTTCCAGG,sensor-assay potency score (higher = more potent),PHF15,-1.26
TAGATGTCGCATGACTGTCAGT,sensor-assay potency score (higher = more potent),PHF15,-1.14
TAACTTCCGCTTCTTGCTCTTC,sensor-assay potency score (higher = more potent),PHF23,-0.863
